An excerpt weighted towards active compounds, which were near 1.6% of everything screened.
KCNQ2 inh = KCNQ2 (rat) channel inhibition; AID 2156; O88943; CHO-K1 KCNQ2, FluxOR thallium flux, 20 min; active compounds read low; B-score at 10 µM; hit rate 1.1% among 310,000;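 active means fluorescence ratio B-score at most minus 3 library SDs, with starting brightness B-score within 2 library SDs, cut at about -5.5 in these data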
KCNQ2 enhance = KCNQ2 (rat) channel potentiation | hit rate 0.54% among 310,000 | O88943 | AID 2239 | B-score at 10 µM | CHO-K1 KCNQ2, FluxOR thallium flux fluorescence; active compounds read high;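 active means fluorescence ratio B-score at least 3 SD of library B-scores, with initial fluorescence B-score within 3 of them, cut at about 5.3 in these data; same plate scores as AID 2156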;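 further: B-score of peak minus minimum over baseline fluorescence ratio after K+ and Tl+ stimulus; positive B-score means potentiation of KCNQ2 with more thallium influx and brighter signal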
KCNQ2 inh conf = rat KCNQ2 channel inhibition, confirmatory screen. activity change, negative = inhibition, % at 10 µM. KCNQ2-expressing cells, thallium flux; active compounds read low. AID 493025. hit rate 57% among 1,000. shares compounds with KCNQ2 inh
KCNQ1 spec = selectivity of KCNQ2 inhibitors against human KCNQ1. shares compounds with KCNQ2 inh. activity change, negative = inhibition, % at 10 µM. KCNQ1-expressing cells, FluxOR thallium flux fluorescence; active compounds read low. hit rate 15% among 1,000;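 active means activity change at least 3 SD of negative controls below their mean in both duplicate wells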;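 further: CHO cells stably transfected with KCNQ1 and depolarized by potassium stimulus; peak minus minimum fluorescence over baseline after thallium addition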
Target sequence (P51787 whole entry, looked up): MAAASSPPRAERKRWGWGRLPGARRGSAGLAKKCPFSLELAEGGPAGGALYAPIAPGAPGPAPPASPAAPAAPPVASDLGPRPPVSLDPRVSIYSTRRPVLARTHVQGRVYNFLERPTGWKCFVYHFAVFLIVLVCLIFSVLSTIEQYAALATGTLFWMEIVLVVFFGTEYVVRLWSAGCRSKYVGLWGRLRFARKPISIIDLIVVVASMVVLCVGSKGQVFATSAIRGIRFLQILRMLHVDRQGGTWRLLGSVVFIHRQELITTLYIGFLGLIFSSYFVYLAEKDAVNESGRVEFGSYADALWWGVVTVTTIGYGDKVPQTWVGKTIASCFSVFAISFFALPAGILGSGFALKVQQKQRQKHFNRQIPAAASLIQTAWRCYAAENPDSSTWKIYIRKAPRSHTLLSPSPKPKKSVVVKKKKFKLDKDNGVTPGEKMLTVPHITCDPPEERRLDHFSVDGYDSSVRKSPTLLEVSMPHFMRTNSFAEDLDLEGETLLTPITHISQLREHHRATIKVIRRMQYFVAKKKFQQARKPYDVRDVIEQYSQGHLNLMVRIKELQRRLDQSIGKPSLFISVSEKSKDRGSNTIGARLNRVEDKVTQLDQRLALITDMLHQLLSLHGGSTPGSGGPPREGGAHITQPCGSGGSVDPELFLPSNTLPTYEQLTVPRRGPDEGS
CHO parental ctr = counter-screen for KCNQ2 inhibitors: effect in parental CHO cells | shares compounds with KCNQ2 inh | thallium flux counter-screen; active compounds read low | activity change, % at 10 µM | hit rate 14% among 1,000
KCNQ2 inh confirm = confirmation of rat KCNQ2 potassium channel inhibitors; shares compounds with KCNQ2 inh; KCNQ2-expressing cells, automated patch clamp current; calls only at 10 µM; hit rate 49% among 550
Of the large screens only hits and unclear results are named; the others gave an inactive call (follow-up assays come after a bar, where shown). Unless noted, how the calls were made is not given here.

Cc1cccc2cc(C(c3nnnn3C3CCCC3)N3CCOCC3)c(=O)[nH]c12 (configuration not stated)	KCNQ2 inh -7.84 | KCNQ2 inh conf -24.5% | KCNQ1 spec inactive | CHO parental ctr inactive | KCNQ2 inh confirm active
Cc1ccc(OCCNCc2ccccc2)c(C)c1	none (no result: KCNQ2 enhance)
Cn1c(N/N=C/c2cc3ccccc3nc2Cl)nc2ccccc21	none (no result: KCNQ2 enhance)
CCCCC(CC)COC1(c2ccccc2)OC(=O)c2ccccc21 (configuration not stated)	KCNQ2 inh -9.69 | KCNQ2 inh conf -33.0% | KCNQ1 spec inactive | CHO parental ctr inactive | KCNQ2 inh confirm inactive
CC(=O)c1cccc(NC(=O)Nc2ccc3c(c2)OCO3)c1	none
CC(C)(C)NC(=O)COc1coc(CN2CCN(Cc3ccccc3)CC2)cc1=O	none
CSc1ccc(OC2CCN(Cc3ccccc3)CC2)cc1	none (no result: KCNQ2 enhance)
COC(=O)C1CCN(C(=O)CSc2nnc(-c3ccccc3)o2)CC1	none
COc1cccc(/C=C2\SC(=S)N(N3CCOCC3)C2=O)c1OC	KCNQ2 inh -8.6 | KCNQ2 inh conf -34% | KCNQ1 spec inactive | CHO parental ctr inactive | KCNQ2 inh confirm inactive
CN(C)CC(=O)Nc1cc(C(F)(F)F)ccc1Cl	none
CC(Sc1nnc(Nc2ccccc2)s1)C(=O)NC1CCCc2ccccc21 (configuration not stated)	none (no result: KCNQ2 enhance)
COc1ccccc1C(=O)n1nc(-c2ccccc2)nc1NCc1ccco1	KCNQ2 inh -8.7 | KCNQ2 inh conf inactive | KCNQ1 spec inactive | CHO parental ctr inactive
COC(=O)CSc1nnc(CCc2ccccc2)n1C	none (no result: KCNQ2 enhance)
O=C(Cc1ccc(F)cc1)Nc1nccs1	none (no result: KCNQ2 enhance)
O=C(/C=C/c1cccc(Cl)c1)N1CCC(Cc2ccccc2)CC1	KCNQ2 inh -11 | KCNQ2 inh conf -35% | KCNQ1 spec -41% | CHO parental ctr -34% | KCNQ2 inh confirm active
C=C(C)c1ccc(C(C)(C)NC(=O)N(Cc2ccccc2)Cc2ccco2)cc1	KCNQ2 inh -6.9 | KCNQ2 inh conf -16% | KCNQ1 spec inactive | CHO parental ctr inactive | KCNQ2 inh confirm inactive
COc1ccc(NC(=O)c2csc(Cc3ccc(Cl)cc3)n2)cc1	none (no result: KCNQ2 enhance)
CCOc1ccccc1OCCC(=O)OCC(=O)c1ccc[nH]1	none (no result: KCNQ2 enhance)
CCOC(=O)c1c(-c2ccccc2)csc1NC(=O)CSc1ccccc1	KCNQ2 inh -8.2 | KCNQ2 inh conf -38% | KCNQ1 spec -27% | CHO parental ctr inactive | KCNQ2 inh confirm inactive
COc1ccccc1OCC(=O)NC1CCCc2ccccc21 (configuration not stated)	none (no result: KCNQ2 enhance)
Cc1nc(Nc2ccc3c(c2)OCCO3)c2oc3ccccc3c2n1	KCNQ2 inh -8.1 | KCNQ2 inh conf -32% | KCNQ1 spec -28% | CHO parental ctr inactive | KCNQ2 inh confirm inactive
CCn1c(=O)c(C(=O)NCc2ccc(F)cc2)c(O)c2ccccc21	KCNQ2 inh -6.72 | KCNQ2 inh conf inactive | KCNQ1 spec inactive | CHO parental ctr inactive
COc1ccccc1C1(CC(=O)O)CCOC(C(C)C)C1 (configuration not stated)	none (no result: KCNQ2 enhance)
CS(=O)(=O)N(CC(=O)Nc1ccc(F)cc1F)C1CCCCC1	none
Cc1cccc(NC(=O)C2(c3ccccc3)CC2(Cl)Cl)c1 (configuration not stated)	none (no result: KCNQ2 enhance)
O=C(N/N=C/c1c[nH]c2ccccc12)c1sc2ccccc2c1Cl	none (no result: KCNQ2 enhance)
NNC(=O)c1csc(-c2cccc(C(F)(F)F)c2)n1	none (no result: KCNQ2 enhance)
O=C(CCN1C(=O)C2C3C=CC(C4CC34)C2C1=O)Nc1ccc(Cl)cc1O (configuration not stated)	none
Cc1cc(C)c(S(=O)(=O)NCC(=O)NCc2ccccn2)c(C)c1	none (no result: KCNQ2 enhance)
COc1cccc(-n2c(SCC(=O)Nc3nc4ccccc4s3)nc3ccccc3c2=O)c1	KCNQ2 inh -7 | KCNQ2 inh conf inactive | KCNQ1 spec inactive | CHO parental ctr inactive
CCOC(=O)c1cnc2c(OC)cccc2c1N1CCN(c2ccc(OC)cc2)CC1	none (no result: KCNQ2 enhance)
O=C(CCNc1cccc(F)c1)c1cccc([N+](=O)[O-])c1	KCNQ2 inh -6.71 | KCNQ2 inh conf inactive | KCNQ1 spec inactive | CHO parental ctr inactive
CCCN(Cc1cc2cc(C)ccc2[nH]c1=O)C(=O)c1cccc([N+](=O)[O-])c1	none (no result: KCNQ2 enhance)
CC1(C)CC(=O)C=C(c2ccc3[nH]ccc3c2)C1	none (no result: KCNQ2 enhance)
COc1cc2c(C(=O)N3CCN(c4ccccc4C)CC3)c(C)oc2cc1Br	KCNQ2 inh -11 | KCNQ2 inh conf -22% | KCNQ1 spec inactive | CHO parental ctr inactive | KCNQ2 inh confirm inactive
Brc1cccc(CNc2nc3ccccc3n2CCN2CCOCC2)c1	KCNQ2 inh -8.4 | KCNQ2 inh conf inactive | KCNQ1 spec inactive | CHO parental ctr inactive
CCOC(=O)COc1c(OC)cc(Cl)cc1C1Nc2ccccc2C(=O)N1c1cccc(C)c1 (configuration not stated)	KCNQ2 inh -10 | KCNQ2 inh conf inactive | KCNQ1 spec inactive | CHO parental ctr inactive
CC(C)(C)NC(=O)CSc1nc(Cc2ccccc2)nc2ccccc12	none (no result: KCNQ2 enhance)
O=S(=O)(/N=C(\Sc1ccccc1)c1ccccc1)c1ccc(Cl)cc1	KCNQ2 inh -6.9 | KCNQ2 inh conf inactive | KCNQ1 spec inactive | CHO parental ctr inactive
Cc1nn(Cc2ccc(Cl)cc2)c(C)c1NC(=O)C(c1ccccc1)c1ccccc1	none (no result: KCNQ2 enhance)
Cc1ccc(F)cc1NCC(=O)Nc1ccc(Cl)cc1F	none (no result: KCNQ2 enhance)
CN(c1ccccc1C(=O)NCc1ccccc1Cl)S(=O)(=O)c1ccccc1	KCNQ2 inh -10 | KCNQ2 inh conf inactive | KCNQ1 spec inactive | CHO parental ctr inactive
Cc1ccc(Nc2nc(N)nc(CN3CCN(c4ccccc4)CC3)n2)cc1Cl	none (no result: KCNQ2 enhance)
O=C(Nc1ccccc1)N1N=C(c2ccc(F)cc2)CC1c1ccc(F)cc1 (configuration not stated)	KCNQ2 inh -6.7 | KCNQ2 inh conf inactive | KCNQ1 spec inactive | CHO parental ctr inactive
CCOC(=O)COc1ccccc1C1Nc2ccccc2C(=O)N1c1cccc(Cl)c1 (configuration not stated)	none (no result: KCNQ2 enhance)
CC(NC(=O)CCNC(=O)N1CCn2c1nc1ccccc12)c1ccccc1 (configuration not stated)	none
COc1ccccc1CN(C)C(=O)c1cnc(C)cn1	none
COC(=O)c1c(NC(C)=O)sc2c1CCCC2	none (no result: KCNQ2 enhance)
Cc1ccc(NC(=S)NC(=O)c2ccc(-c3ccc(Cl)cc3)o2)c(O)c1	none
COC(=O)[C@@H](NC(=O)NC1CCCc2ccccc21)C(C)C (some centres not stated)	KCNQ2 inh -7.2 | KCNQ2 inh conf inactive | KCNQ1 spec inactive | CHO parental ctr inactive
Cc1c(C(=O)Oc2cccc3ccccc23)cnn1-c1ccccc1	KCNQ2 inh -9.3 | KCNQ2 inh conf inactive | KCNQ1 spec inactive | CHO parental ctr inactive
COc1cccc(-n2c(SCC(=O)NCc3cccs3)nc3ccccc3c2=O)c1	none (no result: KCNQ2 enhance)
CCN(c1ccccc1)c1nc(C#N)nc(N(CC)c2ccccc2)n1	KCNQ2 inh -6.7 | KCNQ2 inh conf -30% | KCNQ1 spec inactive | CHO parental ctr inactive | KCNQ2 inh confirm inactive
COc1ccc(C(=O)NCCn2cc(SCC(N)=O)c3ccccc32)cc1	none
CSc1nc(N(C)C)nc(N(C)C#N)n1	none
Nc1cccc(/C=C/c2ccncc2)c1	none
COc1cc(OC)cc(C(=O)N[C@H](C(=O)Nc2cccc(S(=O)(=O)N3CCCC3)c2)C(C)C)c1	none

High-throughput results deposited in PubChem by Johns Hopkins Ion Channel Center.
